This is one part of the list. Inconclusive results are not listed. Active and inactive are the calls of the source. The call rests on the fitted dose curve; in most records, active means well fitted inhibition curve with a large enough effect; inconclusive means small, poorly fitted or top-dose-only effect; inactive means no such curve, though single readings can be large or run the other way.
Target: Phosphoglycerate kinase, glycosomal (Trypanosoma brucei brucei) (UniProt P07378)
Test: qHTS for inhibitors of Phosphogylcerate Kinase: Hit Validation Screen (AID 686980); further: nearly all actives have a fitted effect of over 65% in size
Details: TbPGK coupled GAPDH assay, Kinase-Glo luminescence
Description: Several species of the Trypanosomatidae family of parasitic protozoans cause a spectrum of diseases throughout the tropical and subtropical world. Sleeping sickness, caused by two subspecies of Trypanosoma brucei, is endemic to areas of sub-Saharan Africa, while Chagas disease, a manifestation of Trypanosoma cruzi infection, is prevalent throughout Central and South America. In addition, many species of Leishmania are responsible for a range of cutaneous and visceral diseases, causing ulcers, destructive lesions and kalaazar, a lethal infection of the viscera. Collectively, these organisms infect 30 million people worldwide (~500 million live in endemic areas), and account for ~130,000 deaths annually. Given their debilitating and prevalent nature, trypanosomatid parasites impose a heavy medical, economic and social burden on entire populations, primarily in the developing world. The problem is further exacerbated by the fact that existing treatments have progressed little in the past 50 years, and current drugs show high toxicity and poor efficacy. […] Blood-stream stages of T. brucei are entirely dependent on glycolysis as a source of ATP, and the tricarboxylic acid cycle and oxidative phosphorylation are both repressed. Glycolysis in axenically cultured T. cruzi, representing the intracellular pathogenic stage, is also essential for these parasites. […] Previous studies have shown that the glycolytic enzyme, phosphoglycerate kinase (PGK), is a viable target for drugs to kill these parasites. […] NIH Molecular Libraries Probe Production Network [MLPCN] NIH Chemical Genomics Center [NCGC] MLPCN Grant: R03 MH093212 PI Name: Malcolm Walkinshaw, University of Edinburgh
3ul of substrate/PGK buffer (columns 1,2,5-48) are dispensed into Greiner white solid bottom 1536-well assay plates; columns 3-4 receive only TEA buffer as 0x PGK controls. Compounds are then transferred via Kalypsys pin tool equipped with 1536-pin array (10nl slotted pins, V&P Scientific, San Diego, CA). Following addition of compound, 1ul of GAPDH (100nM final concentration, all columns) is added to initiate the reaction (this upstream coupling enzyme is necessary for in-well production of PGK substrate, 1,3-bisphosphoglycerate (1,3-BPG), which is unstable and not commercially available). The plates are then incubated at room temperature for 60 minutes. Kinase-Glo Plus reagent is added (2ul) and plates incubated for 10 minutes, before being transferred to a ViewLux high-throughput CCD imager (PerkinElmer) wherein single end-point measurements of luminescence are acquired using a clear filter. All reagents are diluted in an assay buffer consisting of 100mM TEA (pH 7.6), 5mM MgCl2 and 0.01% Tween-20.
Potency means the concentration at half of the fitted maximal effect.

Chain of Phosphoglycerate kinase, glycosomal (Trypanosoma brucei brucei) (P07378 whole entry, looked up): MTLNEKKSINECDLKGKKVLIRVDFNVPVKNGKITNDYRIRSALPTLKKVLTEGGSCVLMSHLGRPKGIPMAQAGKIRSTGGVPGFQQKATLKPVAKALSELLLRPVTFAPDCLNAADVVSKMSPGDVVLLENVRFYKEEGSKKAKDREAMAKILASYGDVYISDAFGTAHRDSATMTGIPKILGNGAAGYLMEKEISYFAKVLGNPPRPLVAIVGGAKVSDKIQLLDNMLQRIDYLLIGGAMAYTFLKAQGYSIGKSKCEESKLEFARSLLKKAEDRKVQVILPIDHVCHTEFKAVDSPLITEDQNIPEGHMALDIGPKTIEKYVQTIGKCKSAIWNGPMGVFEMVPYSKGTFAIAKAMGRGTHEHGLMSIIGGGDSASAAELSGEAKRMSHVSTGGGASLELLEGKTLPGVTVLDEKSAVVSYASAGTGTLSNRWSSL

Potency, active:
COc1ccc(Cl)cc1NC(=O)CCS(=O)(=O)c1ccc(Br)cc1 5.17 µM, Cc1ccc(-c2nc(SCc3ccc(Br)cc3)n3[nH]c(=O)cc3n2)cc1 9.19 µM, COCCCn1c(Cc2csc(Nc3cccc(Cl)c3)n2)nnc1SCC(=O)OC1CCCCC1 9.19 µM, O=C(Oc1ccc(-c2nc(-c3ccccn3)no2)cc1)c1ccccc1 16.3 µM, Cc1ccc(C(=O)O)cc1-c1ccc(/C=C2\SC(=O)N(CC(=O)Nc3ccc4c(c3)OCO4)C2=O)o1 8.19 µM, O=C(CSc1nc2ccccc2c(=O)[nH]1)Nc1nc(-c2ccc(Br)cc2)cs1 4.11 µM, C=CCn1c(C)cc(C2=NNC(=NCC)SC2)c1C 11.6 µM, Cc1c(CC(=O)N2CCN(C(=O)C3COc4ccccc4O3)CC2)c(=O)oc2c(O)c(O)ccc12 (configuration not stated) 2.59 µM, C=CC1=C(C(=O)O)N2C(=O)[C@@H](NC(=O)/C(=N/OCC(=O)O)c3csc(N)n3)[C@H]2SC1 0.116 µM, Cc1nonc1C(=O)N/N=C/c1ccc(O)cc1 5.8 µM, Cc1ccnc(NC(=O)c2ccoc2C)c1 14.6 µM, O=C1/C(=C/c2cccs2)CCc2ccccc21 14.6 µM
